Laboratory results taken from ChEMBL document CHEMBL5308504, “Tm Shift (DSF) assay results for EUbOPEN Chemogenomics Library” (2023).

Experiments:
[1] = target: Bromodomain-containing protein 4 (Homo sapiens) (UniProt O60885); settings: Compound concentration 20.0 uM, Protein concentration 2.0 uM, Result type QC Liability
[2] = target: T1, Transcription intermediary factor 1-alpha (Homo sapiens) (UniProt O15164); settings: Compound concentration 20.0 uM, Protein concentration 2.0 uM, Result type QC Liability
T1 sequence (whole entry): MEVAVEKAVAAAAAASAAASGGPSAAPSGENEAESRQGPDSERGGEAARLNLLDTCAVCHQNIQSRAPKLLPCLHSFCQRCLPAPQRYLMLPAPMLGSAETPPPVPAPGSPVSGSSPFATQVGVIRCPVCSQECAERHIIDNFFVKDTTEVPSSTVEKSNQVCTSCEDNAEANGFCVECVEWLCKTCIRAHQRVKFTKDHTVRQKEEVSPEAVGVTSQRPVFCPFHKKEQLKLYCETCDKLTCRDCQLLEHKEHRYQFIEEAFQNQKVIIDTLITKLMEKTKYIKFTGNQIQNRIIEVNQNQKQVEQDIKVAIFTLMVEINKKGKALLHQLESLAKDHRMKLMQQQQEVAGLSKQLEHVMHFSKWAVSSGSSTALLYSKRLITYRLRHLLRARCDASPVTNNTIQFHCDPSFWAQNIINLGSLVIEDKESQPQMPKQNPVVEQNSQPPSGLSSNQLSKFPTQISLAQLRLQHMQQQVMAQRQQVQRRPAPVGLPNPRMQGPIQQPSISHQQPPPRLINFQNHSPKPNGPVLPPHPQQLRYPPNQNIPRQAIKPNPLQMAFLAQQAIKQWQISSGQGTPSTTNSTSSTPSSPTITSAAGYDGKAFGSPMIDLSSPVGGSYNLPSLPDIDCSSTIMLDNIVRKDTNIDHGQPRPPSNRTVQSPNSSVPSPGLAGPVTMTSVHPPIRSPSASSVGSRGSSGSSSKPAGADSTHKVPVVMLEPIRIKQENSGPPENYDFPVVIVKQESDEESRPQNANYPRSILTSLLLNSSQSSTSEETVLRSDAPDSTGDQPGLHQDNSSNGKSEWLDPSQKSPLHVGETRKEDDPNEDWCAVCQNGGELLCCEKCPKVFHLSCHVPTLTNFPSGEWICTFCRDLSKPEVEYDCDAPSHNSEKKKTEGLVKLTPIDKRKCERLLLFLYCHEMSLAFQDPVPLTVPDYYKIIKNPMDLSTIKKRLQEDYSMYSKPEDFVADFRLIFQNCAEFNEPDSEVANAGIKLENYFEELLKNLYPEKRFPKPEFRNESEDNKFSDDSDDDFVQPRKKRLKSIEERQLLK

SMILES | ΔTm [1] [°C] | ΔTm [2] [°C]
CCCCC(C)(O)C/C=C/[C@H]1[C@H](O)CC(=O)[C@@H]1CCCCCCC(=O)O (stereo not given in full) | -1.42 | -0.79
CNC(=O)COc1cc2cc(Nc3nc(N4CCC(C(=O)N(C)C)CC4)ncc3Cl)cc(OC)c2n(C)c1=O | -1.01 | -0.08
Nc1ncc2c(n1)-c1c([nH]c3ccc(C4=CCOCC4)cc13)CCC2 | -0.2 | 0.27
N#Cc1ccc(C#CC[C@@H](C#N)NC(=O)[C@@H]2CCCCN2)cc1F | -1.93 | 0.36
CC(=O)c1c(C)c2cnc(Nc3ccn(C)n3)nc2n(C2CCCC2)c1=O | -0.76 | -2.16
CCCNc1ccc2ncc(-c3ccncc3)n2n1 | -0.06 | -2.61
Cc1cc(C2CCCNC2)ccc1Nc1ncc(Br)c(NCc2cccc3c2C(C)(C)C(=O)N3)n1 (stereo not given) | -4.96 | -2.52
CCN1C(=O)N(c2c(F)c(OC)cc(OC)c2F)Cc2cnc3[nH]c(CN4CCOCC4)cc3c21 | -1.4 | -3.85
CC(C)(O)CNC(=O)N1C(=O)N(c2cccc(C(F)(F)F)c2)C2=C(C(=O)CC2)[C@H]1c1ccc(C#N)cc1 | 0.34 | 0.22
CN1C(=O)c2c(nn(Cc3ccc(-c4cccc(F)n4)cc3)c2Nc2ccccc2)N2C1=N[C@@H]1CCC[C@@H]12 | 1.34 | 0.8
COc1cc2c(cc1CC=C(C)C)C(=O)C[C@@H](c1ccc(O)cc1)O2 | 0.4 | 0.63
Cc1[nH]nc(C(F)(F)F)c1Cc1sc2c(c1C(=O)N1C[C@](C)(O)CO1)c(=O)n(C)c(=O)n2C(C)C | -1.28 | -0.8
COCCOCn1c(S(C)(=O)=O)nc2c1c(=O)n(C)c(=O)n2C | -12.2 | 0.18
O=C(Nc1snnc1C(=O)Nc1ccc(N2CCCC2)cc1)c1cncc(C(F)(F)F)c1 | -0.7 | -1.14
CCn1c(CNC(=O)c2ncc(C)nc2N)[n+](CC)c2ccc(C(=O)N(C)CCN(C)C)cc21 | -1.53 | -0.01
CCN(C)C(=O)c1ccc2c(c1)NC(=O)/C2=C(\NC1CCN(C)CC1)c1ccccc1 | 0.55 | 0.21
CC1(C)CCC(CN2CCN(c3ccc(C(=O)NS(=O)(=O)c4ccc(NCC5CCOCC5)c([N+](=O)[O-])c4)c(Oc4cnc5[nH]ccc5c4)c3)CC2)=C(c2ccc(Cl)cc2)C1 | -1.82 | -1.45
COc1ccc(CC[C@@H](OC(=O)[C@H]2CCCCN2C(=O)[C@@H](c2cc(OC)c(OC)c(OC)c2)C2CCCCC2)c2cccc(OCCN3CCOCC3)c2)cc1OC | -4.83 | -1.63
O=C(Nc1ccc(Cl)c(-c2ccccn2)c1)c1cccc(COc2ccc(Br)cc2CNCCO)c1 | -1.21 | -0.08
CCc1ccc(N(CC(C)C)S(=O)(=O)c2ccc(OCC3CCOCC3)c(CO)c2)cc1 | -3.99 | -0.46
Cc1nccn1-c1ccc(Sc2cccc(C3(C(N)=O)CCOCC3)c2)cc1 | -0.68 | -1.02
Cc1cc2c(ncn2C2(C)CN(C(=O)c3ccn(CC4CCN([C@H]5C=CCCCC5)CC4)c3)C2)c(N)n1 | -1.87 | -2.7

SMILES | ΔTm [1] [°C] | ΔTm [2] [°C]
Cn1cncc1-c1cn(-c2cccc(C(=O)Nc3cccc(C(F)(F)F)c3)c2)nn1 | -2.66 | -0.32
O=C(Nc1ccc(-n2nc(-c3cccnc3)cc2C(F)(F)F)cn1)c1ccc(-c2ccccc2)c(F)c1 | -2.41 | 0.2
COc1cc2ncnc(Nc3ccc(F)c(Cl)c3)c2cc1OCCN(C)C[C@H](C)O | -3.09 | -1.09
c1ccc(C2CCN(c3cnc4c(N5CCOCC5)nccn34)CC2)cc1 | -0.69 | -1.25
CC(=O)O[C@H]1C(=O)[C@@]2(C)[C@H]([C@H](OC(=O)c3ccccc3)[C@]3(O)C[C@H](OC(=O)[C@H](O)[C@@H](NC(=O)c4ccccc4)c4ccccc4)C(C)=C1C3(C)C)[C@]1(OC(C)=O)CO[C@@H]1C[C@@H]2O | -0.05 | -0.24
Cc1ccc(NC(=O)c2ccc(CN3CC[C@H](N(C)C)C3)c(C(F)(F)F)c2)cc1Nc1nccc(-c2cncnc2)n1 | -1.21 | -0.69
Cn1nccc1-c1ccc(Sc2cccc(C3(C(N)=O)CCOCC3)c2)cc1 | -0.19 | 0.56
C[C@H](NC(=O)c1cnc2n1[C@](C)(Cc1ccc(C#N)cc1)C(=O)N2c1cc(Cl)c(F)c(Cl)c1)C(=O)NC1(c2ccccn2)CC1 | 5.21 | 0
Cc1cc(SCc2sc(-c3ccc(C(F)(F)F)cc3)nc2C)ccc1OCC(=O)O | -3.91 | -2.79
CN(C)CCC[C@@]1(c2ccc(F)cc2)OCc2cc(C#N)ccc21 | -1.59 | -0.51
O=C(O)CCCN1CCC[C@H]1COc1ccc(Oc2ccc(Cl)cc2)cc1 | -2.86 | -0.92
O[C@]1(C(F)(F)F)CCCC[C@H]1Nc1ccc(F)cc1 | -1.92 | -2.51
CC(C)NC(=O)[C@H]1CCC[C@H]1Nc1nc(Nc2ccc(CN(C)C)cc2)ncc1Br | -3.19 | -4.42
O=C(Nc1cccc(C(F)(F)F)c1)c1cccc(-n2cc(-c3ccco3)nn2)c1 | -12.8 | -0.66
CNC(=O)c1cc(C(=O)N[C@H]2[C@@H]3COC[C@@H]32)cc2c1O[C@@H](CF)[C@@H]2c1ccccc1 | – | -2.85
CC#CCC(C)[C@H](O)/C=C/[C@@H]1[C@H]2C/C(=C/CCCC(=O)O)C[C@H]2C[C@H]1O (stereo not given in full) | -2.19 | 0.19
COC[C@@H](C)N[C@H]1CC[C@H](Nc2cc(-c3cccc(NCC4(C#N)CCOCC4)n3)c(Cl)cn2)CC1 | -0.6 | -3.05
CC1(C)C(=O)N([C@H]2CCc3c(O)cccc32)c2nc(Nc3cccc(CN4CCCC4)c3)ncc21 | -2.45 | -2.64
COc1cc(C(N)=O)nc(-c2cccc(C#C[C@]3(O)CCN(C)C3=O)c2)c1 | -0.77 | -0.62
CC(C)(C)c1cnc(CSc2cnc(NC(=O)C3CCNCC3)s2)o1 | 0.24 | -1.61
CN(C)[C@H]1CCc2nc(NC(=O)c3cccc(Cn4cc(-c5ccc(C#N)cc5)cn4)c3)sc2C1 | -1.88 | -2.75
